KB-V1 MDR tox = qHTS assay for MDR1-selective chemotherapeutics: Primary screen using the drug-selected MDR subline cells KB-V1; KB-V1 MDR cells viability, CellTiter-Glo, 72 h; Potency, µM (doses to about 46.1 µM), usual class: cytotoxic; 400,000 compounds, 3.4% hits; AID 1347076, 2019; also: % is scaled to controls: 0 for no effect and ±100 for the full control effect; nearly all actives have a fitted effect of over 60% in size
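KB-V1 cells (P-gp-expressing MDR subline of KB-3-1) in phenol-red-free DMEM with 10% FBS were exposed to library compounds over a concentration series for 72 h at 37 degrees C. Viability read by CellTiter-Glo luminescence; concentration-effect curves fitted after normalization.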
ATXN2 expr inh = Primary qHTS for Inhibitors of ATXN expression; HEK-293 ATXN2-luciferase reporter, luminescence, 24 h; 360,000 compounds, 0.72% hits; Potency, µM (top dose mostly 57 µM), for the others: at the highest dose activity change, negative = inhibition, most hits filed as inhibitors; AID 1745845, 2022; also: % is scaled to controls: 0 for no effect and ±100 for the full control effect; nearly all actives have a fitted effect of over 55% in size
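qHTS (up to 57 uM final) was run with 24 h compound exposure of reporter cells at 37 °C. Each well was multiplexed: SteadyGlo luminescence measured ATXN2-luciferase expression after a fluorogenic Gly-Phe-AFC viability readout (25 uM final).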
TGFb inhibitor = qHTS for Inhibitors of TGF-b | HepG2 CAGA-GFP TGF-b/SMAD3 reporter, GFP fluorescence, 18 h; TGF-beta stimulated, 500 pg/mL final | 410,000 compounds, 1.2% hits | AID 588855, 2011 | Potency, µM (titrated, usually from 46.1 µM), for the others: at the top dose activity, negative = inhibition, hits mostly inhibitors; also: % is scaled to controls: 0 for no effect and ±100 for the full control effect; nearly all actives have a fitted effect of over 65% in size
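First, reporter cells (HEPG2 CAGA-GFP) rested 2 h at 37 degrees C. Next, compounds were pinned in and TGF-beta added to 500 pg/mL final. After 18 h, GFP was imaged per cell and summed per well.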
KB-3-1 tox = qHTS assay for MDR1-selective chemotherapeutics: Primary screen using the parental adenocarcinoma cell KB-3-1 | KB-3-1 viability, CellTiter-Glo ATP luminescence, 72 h | AID 1347075, 2019 | Potency, µM (titrated, usually from 46.1 µM), hits mostly cytotoxic | 400,000 compounds, 1.4% hits; also: % is scaled to controls: 0 for no effect and ±100 for the full control effect; nearly all actives have a fitted effect of over 60% in size
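Here the drug-naive KB-3-1 line serves as comparator for MDR sub-line selectivity; cells received compound titrations, 72 h at 37 °C, then CellTiter-Glo readout.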
S2 tox = Viability Counterscreen for Primary qHTS for Inhibitors of ATXN expression. S2 cells (HEK-293 line with an ATXN2-luciferase reporter) viability, CellTiter-Fluor protease fluorescence, 24 h. Potency, µM (series often up to 56.7 µM), most hits filed as cytotoxic. 400,000 compounds, 0.49% hits; also: nearly all actives have a fitted effect of over 40% in size
HepG2 tox = qHTS for Inhibitors of TGF-b: Cytotox Counterscreen. HepG2 CAGA-GFP viability, ATP luminescence, 18 h. Potency, µM (highest dose often 46.1 µM), without a hit: top-dose activity change, negative = cytotoxicity, actives largely listed as cytotoxic. 410,000 compounds, 0.76% hits. AID 588856, 2011
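CellTiter-Glo luminescence gave cytotoxicity after 18 hours at 37 degrees C. The cells were HepG2 CAGA-GFP in 1% FBS DMEM, stimulated with 500 pg/mL TGF-beta after compound addition. %Activity was normalised to no-cell wells (complete cell-killing) and DMSO (no toxicity), and curves were fitted and classified.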
The depositor's hits bear a star; i = inactive; u = inconclusive; x = no result shown; ! = not confirmed by another sample. This is a sample that favours compounds with a hit; in the whole collection about 5.9% have one here. Calls follow the shape of the dose curve; as a rule, active = well fitted curve in the direction sought with a large enough effect; inconclusive = small, poorly fitted or top-dose-only effect, or another doubt; inactive = no such curve, though single readings can be large; an effect the other way counts as inactive or inconclusive. Potency is read from the fitted curve at half-maximal effect.

SMILES	KB-V1 MDR tox	ATXN2 expr inh	TGFb inhibitor	KB-3-1 tox	S2 tox	HepG2 tox
CCCS(=O)(=O)NC(=O)C1(C)CCN(C(=O)c2ccc3ccccc3n2)C1 (centres undefined)	i	17%	-3%	i	i	3%
CCNC(=S)NNC(=O)c1csc2c1CCCC2	26µM*	-3%	0%	i	i	-1%
CC1CCN(C(=O)CSc2nc3ccccc3s2)CC1	15µM*	41%	-3%	i	i	-4%
COc1ccc(C(=O)CN2C(=O)C(C)(C)Oc3ccc(C(=O)N4CCCCCC4)cc32)cc1	18µM*	-5%	6%	i	i	-46%
CCOC(=O)Cn1c(S(=O)(=O)Cc2ccc(Cl)cc2)nc(-c2ccccc2)c1-c1ccccc1	7.3µM*	-3%	-11%	u	i	6%
COc1ccc(N2CCN(S(=O)(=O)c3ccc(F)c(C(=O)Nc4ccccc4Cl)c3)CC2)cc1	i	-21%	-6%	i	u	-3%
Fc1cccc(-n2cc(-c3ccccc3)c3c(=S)nc[nH]c32)c1	i	u	-27%	u	i	-24%
O=C(NCc1ccco1)c1ccccc1-c1nc(-c2ccccc2)no1	i	3%	-19%	i	i	2µM*
O=C(Nc1c(-c2ccccc2)nc2ccccn12)c1ccc(Br)cc1	i	-25%	u	i	u	-22%
COC(=O)/C(=C\Nc1ccc(Cl)cc1Cl)NC(=O)c1ccc(OC)cc1	4.1µM*	-14%	-16%	5.8µM*	u	-9%
COc1ccccc1/C=N/NC(=O)c1cccc(OC(F)(F)C(F)F)c1	i	-13%	-15%	i	i	0%
COc1ccc(C(=S)N2CCN(c3cccc(Cl)c3)CC2)c(OC)c1	i	u	u	6.5µM*	i	-27%
Cn1cccc1/C=C1\SC(=Nc2ccc(O)cc2)NC1=O	i	x	u	0.29µM*	u	-33%
CCOC(=O)c1c(C)[nH]c(C)c1S(=O)(=O)N1CCC(C(=O)Nc2ccccn2)CC1	u	10%	10%	i	i	9%
COc1ccc(CCNC(=O)COc2ccc(-c3ccc(C#N)cc3)cc2)cc1	i	2%	-10%	i	i	-3%
C=CCc1c(C)nc(SC)nc1Nc1ccc(C(C)=O)cc1	12µM*	33%	1%	i	i	-6%
CCn1c(Cl)c(C=O)s/c1=N\S(=O)(=O)c1ccccc1	u	13µM*	3.5µM*	u	14µM*	8.9µM*
Cc1ccc(C)c(NC(=O)c2oc(=O)c3ccccc3c2-c2ccccc2)c1	18µM*!	-15%	-14%	i	i	-33%
CCOc1ccc(C(=S)NC2CCCCC2)cc1OC	16µM*	13%	-28%	i	i	-13%
COc1ccc(CNC(=O)c2cccc(NC(=O)c3ccccc3)c2)cc1	i	-14%	7%	i	i	-12%
CCCc1cc(NCc2ccccn2)n2nc(C)c(-c3ccccc3)c2n1	i	10µM*	u	u	u	-41%
CNc1nc(N)nc(-c2cc(Cl)ccc2OC)n1	i	x	7%	u	i	-19%
COc1ccc(-c2cc(C(=O)Nc3cc(C)nn3-c3ccccc3)no2)cc1	i	4%	3%	i	i	-21%
CC1CC2(C)Oc3ccccc3CC2C(C)C1CNCCCN(C)C (centres undefined)	18µM*	14µM*	u	15µM*	u	13µM*
CCCC(C(=O)NC1CCCC1)N(CC1CCCO1)C(=O)c1snc(C(N)=O)c1N (centres undefined)	4.1µM*	-8%	-14%	i	i	10%
SMILES	KB-V1 MDR tox	ATXN2 expr inh	TGFb inhibitor	KB-3-1 tox	S2 tox	HepG2 tox
CC(C)c1ccc(CN2CCC2(C)C(=O)Nc2cccc(Oc3ccccc3)c2)cc1 (centres undefined)	i	4%	-2%	i	i	-17%
CCOc1ccc2c(c1)OC(c1ccc(OC)cc1)(C(F)(F)F)NC2=O (centres undefined)	5.2µM*	22%	u	5.2µM*	u	-17%
O=C(CSc1oc(-c2ccccc2)nc1S(=O)(=O)c1ccc(Cl)cc1)c1ccccc1	i	8%	1%	i	i	-8%
COC(=O)c1cccnc1-n1c(=O)c2cccnc2n(Cc2ccc(Cl)cc2)c1=O	23µM*	-10%	-13%	u	i	0%
COc1cccc(-c2nn(-c3ccc(C)cc3)cc2C(=O)NCC(c2cccs2)N2CCOCC2)c1 (centres undefined)	i	0%	14%	i	i	0%
CCCN1C(C(=O)c2ccccc2)=C(OC(=O)c2ccc(C)cc2)c2ccccc2S1(=O)=O	x	x	-75%	x	x	-26%
CCCNc1nc2c(c(=O)n(C)c(=O)n2C)n1CC(O)COc1ccccc1 (centres undefined)	9.2µM*	-2%	-2%	i	i	-26%
C/C(=N\NC(=O)c1n[nH]c2c1CCC2)c1ccco1	u	u	17%	i	i	-38%
Cc1cc(C)cc(NC(=S)/N=C(\N)Nc2nc(C)c3ccccc3n2)c1	18µM*	-20%	u	u	i	5%
CCOC(=O)N1CCN(C2=C(NS(=O)(=O)c3ccc(C)cc3)C(=O)c3ccccc3C2=O)CC1	u	x	22µM*	i	32µM*	-98%
CCC(C)NC(=O)c1c(C)oc2ncn(CC(C)C)c(=O)c12 (centres undefined)	i	0%	2%	i	i	-2%
COc1cc(OC)c(NC(=O)c2c(C)oc3ncn(C)c(=O)c23)cc1Cl	i	0%	2%	i	i	-1%
Cc1ccccc1Cn1nc(C)c(NC(=O)c2noc3c2CC(C(C)(C)C)CC3)c1C (centres undefined)	i	-14%	u	i	i	3%
Cc1ccc(Cn2c(=O)c3ccccc3n3c(SCC(=O)N4CCCCC4C)nnc23)cc1 (centres undefined)	8.2µM*	-5%	3%	i	i	-2%
CCn1c(=O)cc(SCC(=O)N2CCOCC2)c2ccccc21	u	17%	40%	i	i	0%
CCOC(=O)N1CCN(C(=O)CN(c2ccc(Cl)c(C(F)(F)F)c2)S(C)(=O)=O)CC1	23µM*	0%	u	i	i	-4%
CN(Cc1cccs1)c1ncnc2ccc(-c3ccc4cn(C)nc4c3)cc12	i	x	x	u	x	x
O=C(Nc1ccc2c(c1)nc1n2CCSC1)c1ccccc1	13µM*	u	u	u	i	-38%
